Measurements as given in the supplement of paper PMC11732987, “Enantioselective OTUD7B fragment discovery through chemoproteomics screening and high-throughput optimisation” (Communications Chemistry, 2025).

Legend:
Experiment in all cases: log2 ratio of Biotin-Ahx-Ub-VS probe labelling (fragment/DMSO); higher = less target engagement (more negative = stronger competition), active = hit call of the paper (q ≤ 0.05, log2 ratio ≤ -1)
Conditions in all cases: compound concentration: 200 uM; treatment time: 3 h
USP34 = USP34 (UniProt Q70CQ2)
How it was run: (§1)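 Labelled DUBs from HEK293T lysate were NeutrAvidin-enriched, digested with LysC and trypsin, and run by diaPASEF LC-MS/MS. Before that, each 495 µg sample in Tris/CHAPS/IGEPAL buffer with protease inhibitors was treated in triplicate with fragment at 200 µM or vehicle for 3 h, then with Biotin-Ahx-Ub-VS at 0.5 µM final for 1 h. Values are average log2 ratios of fragment over vehicle by unpaired t-test, based on global-median-normalised Spectronaut label-free quantities from proteins with ≥2 unique peptides.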

USP36 = target: T1, USP36 (UniProt Q9P275)
T1 sequence (whole entry): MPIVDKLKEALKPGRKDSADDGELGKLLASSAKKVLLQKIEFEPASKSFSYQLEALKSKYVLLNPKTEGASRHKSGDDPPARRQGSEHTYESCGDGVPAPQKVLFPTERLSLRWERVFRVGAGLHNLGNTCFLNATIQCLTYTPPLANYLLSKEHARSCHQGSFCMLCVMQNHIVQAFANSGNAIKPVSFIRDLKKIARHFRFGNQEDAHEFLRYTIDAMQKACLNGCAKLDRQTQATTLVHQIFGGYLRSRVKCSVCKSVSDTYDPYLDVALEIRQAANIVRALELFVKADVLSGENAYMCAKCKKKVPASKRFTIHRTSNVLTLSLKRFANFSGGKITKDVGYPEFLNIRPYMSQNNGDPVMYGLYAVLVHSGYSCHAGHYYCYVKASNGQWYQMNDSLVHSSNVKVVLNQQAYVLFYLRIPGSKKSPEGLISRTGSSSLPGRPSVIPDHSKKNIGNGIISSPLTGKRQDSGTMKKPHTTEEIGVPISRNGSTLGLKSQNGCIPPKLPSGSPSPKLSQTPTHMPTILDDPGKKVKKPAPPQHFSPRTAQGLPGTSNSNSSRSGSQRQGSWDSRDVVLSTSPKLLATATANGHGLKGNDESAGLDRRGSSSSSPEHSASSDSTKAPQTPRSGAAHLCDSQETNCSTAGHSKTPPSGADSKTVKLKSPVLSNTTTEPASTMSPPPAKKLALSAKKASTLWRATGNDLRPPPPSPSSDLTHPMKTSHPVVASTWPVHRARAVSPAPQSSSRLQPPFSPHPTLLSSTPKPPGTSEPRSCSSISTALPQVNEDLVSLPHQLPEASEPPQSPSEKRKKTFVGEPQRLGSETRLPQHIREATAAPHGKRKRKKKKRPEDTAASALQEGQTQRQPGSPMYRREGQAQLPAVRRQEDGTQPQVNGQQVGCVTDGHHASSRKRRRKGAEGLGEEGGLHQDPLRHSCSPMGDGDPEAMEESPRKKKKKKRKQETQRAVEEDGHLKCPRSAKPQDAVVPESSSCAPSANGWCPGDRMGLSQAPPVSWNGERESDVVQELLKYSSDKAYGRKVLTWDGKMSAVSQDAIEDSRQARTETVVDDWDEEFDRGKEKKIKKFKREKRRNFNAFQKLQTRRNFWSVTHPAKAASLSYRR
How it was run: as §1

USP38 = target: T2, USP38 (UniProt Q8NB14)
T2 sequence (whole entry): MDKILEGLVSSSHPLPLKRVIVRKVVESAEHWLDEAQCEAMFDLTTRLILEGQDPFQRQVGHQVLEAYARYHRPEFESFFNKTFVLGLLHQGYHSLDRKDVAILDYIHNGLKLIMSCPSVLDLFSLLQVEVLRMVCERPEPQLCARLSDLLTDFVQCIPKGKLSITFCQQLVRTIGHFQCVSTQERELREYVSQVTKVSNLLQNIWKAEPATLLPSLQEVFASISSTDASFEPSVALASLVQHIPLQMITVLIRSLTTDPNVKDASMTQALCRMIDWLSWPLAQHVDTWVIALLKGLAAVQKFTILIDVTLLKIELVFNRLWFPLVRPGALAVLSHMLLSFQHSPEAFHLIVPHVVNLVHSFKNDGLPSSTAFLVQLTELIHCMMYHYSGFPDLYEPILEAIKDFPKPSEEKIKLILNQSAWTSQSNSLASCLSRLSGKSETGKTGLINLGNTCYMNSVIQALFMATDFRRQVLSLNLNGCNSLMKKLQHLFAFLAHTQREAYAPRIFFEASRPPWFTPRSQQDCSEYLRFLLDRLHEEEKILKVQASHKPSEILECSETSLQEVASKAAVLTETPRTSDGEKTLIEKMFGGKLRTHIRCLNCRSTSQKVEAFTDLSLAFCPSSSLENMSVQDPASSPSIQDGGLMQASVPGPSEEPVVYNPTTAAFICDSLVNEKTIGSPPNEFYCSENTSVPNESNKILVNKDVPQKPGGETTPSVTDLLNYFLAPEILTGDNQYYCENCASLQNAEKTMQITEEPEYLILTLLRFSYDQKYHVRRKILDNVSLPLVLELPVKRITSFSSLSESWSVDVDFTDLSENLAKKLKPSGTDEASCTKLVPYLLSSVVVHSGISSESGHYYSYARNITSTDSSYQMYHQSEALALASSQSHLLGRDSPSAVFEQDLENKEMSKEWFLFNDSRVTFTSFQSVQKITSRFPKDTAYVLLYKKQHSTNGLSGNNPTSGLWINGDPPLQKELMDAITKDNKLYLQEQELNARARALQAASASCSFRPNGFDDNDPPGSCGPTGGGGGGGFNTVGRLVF
How it was run: as §1

USP39 = target: T3, USP39 (UniProt Q53GS9)
T3 sequence (whole entry): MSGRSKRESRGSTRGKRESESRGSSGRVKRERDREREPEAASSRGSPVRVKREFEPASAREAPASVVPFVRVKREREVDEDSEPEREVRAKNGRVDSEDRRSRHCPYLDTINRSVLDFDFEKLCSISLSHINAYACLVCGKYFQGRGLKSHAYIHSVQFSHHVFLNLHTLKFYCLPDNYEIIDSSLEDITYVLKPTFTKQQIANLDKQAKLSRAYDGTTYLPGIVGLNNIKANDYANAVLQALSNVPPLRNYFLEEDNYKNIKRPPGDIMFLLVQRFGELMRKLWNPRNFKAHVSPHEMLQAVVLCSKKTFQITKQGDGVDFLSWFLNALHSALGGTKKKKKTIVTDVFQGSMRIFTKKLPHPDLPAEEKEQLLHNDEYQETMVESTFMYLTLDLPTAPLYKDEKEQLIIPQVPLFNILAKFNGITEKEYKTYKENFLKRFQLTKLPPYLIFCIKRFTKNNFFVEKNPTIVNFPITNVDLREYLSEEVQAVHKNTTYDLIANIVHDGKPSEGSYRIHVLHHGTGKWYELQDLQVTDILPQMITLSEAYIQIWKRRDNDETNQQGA
How it was run: as §1

USP4 = target: T4, USP4 (UniProt Q13107)
T4 sequence (whole entry): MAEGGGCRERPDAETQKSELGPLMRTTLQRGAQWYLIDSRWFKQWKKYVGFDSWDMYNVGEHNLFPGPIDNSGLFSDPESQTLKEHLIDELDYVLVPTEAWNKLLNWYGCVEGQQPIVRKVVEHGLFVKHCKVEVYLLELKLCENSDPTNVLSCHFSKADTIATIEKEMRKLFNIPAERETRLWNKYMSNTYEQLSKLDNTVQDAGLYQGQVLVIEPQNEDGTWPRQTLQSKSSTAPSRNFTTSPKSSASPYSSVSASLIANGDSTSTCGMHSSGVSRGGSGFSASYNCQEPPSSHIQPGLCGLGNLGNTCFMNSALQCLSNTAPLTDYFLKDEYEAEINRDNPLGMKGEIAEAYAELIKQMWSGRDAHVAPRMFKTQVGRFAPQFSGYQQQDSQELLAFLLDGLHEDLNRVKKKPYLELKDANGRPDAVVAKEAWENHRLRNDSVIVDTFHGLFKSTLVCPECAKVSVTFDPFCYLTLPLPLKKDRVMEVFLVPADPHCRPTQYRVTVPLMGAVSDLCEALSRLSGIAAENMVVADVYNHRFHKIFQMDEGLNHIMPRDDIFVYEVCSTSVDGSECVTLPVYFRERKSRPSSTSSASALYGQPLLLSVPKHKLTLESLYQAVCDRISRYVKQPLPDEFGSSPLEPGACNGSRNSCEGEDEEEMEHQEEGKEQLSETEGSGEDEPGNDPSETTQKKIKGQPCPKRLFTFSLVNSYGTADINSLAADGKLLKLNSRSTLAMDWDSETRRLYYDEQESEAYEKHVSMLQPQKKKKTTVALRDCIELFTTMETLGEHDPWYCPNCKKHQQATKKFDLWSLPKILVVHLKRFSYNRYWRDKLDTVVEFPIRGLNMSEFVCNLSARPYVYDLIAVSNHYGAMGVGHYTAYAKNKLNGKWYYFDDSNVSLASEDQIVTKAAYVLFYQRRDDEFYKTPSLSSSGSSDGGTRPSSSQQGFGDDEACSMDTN
How it was run: as §1

Measured: log2 ratio of Biotin-Ahx-Ub-VS probe labelling

Chain of USP34 (Q70CQ2 whole entry, the tested form may be a part): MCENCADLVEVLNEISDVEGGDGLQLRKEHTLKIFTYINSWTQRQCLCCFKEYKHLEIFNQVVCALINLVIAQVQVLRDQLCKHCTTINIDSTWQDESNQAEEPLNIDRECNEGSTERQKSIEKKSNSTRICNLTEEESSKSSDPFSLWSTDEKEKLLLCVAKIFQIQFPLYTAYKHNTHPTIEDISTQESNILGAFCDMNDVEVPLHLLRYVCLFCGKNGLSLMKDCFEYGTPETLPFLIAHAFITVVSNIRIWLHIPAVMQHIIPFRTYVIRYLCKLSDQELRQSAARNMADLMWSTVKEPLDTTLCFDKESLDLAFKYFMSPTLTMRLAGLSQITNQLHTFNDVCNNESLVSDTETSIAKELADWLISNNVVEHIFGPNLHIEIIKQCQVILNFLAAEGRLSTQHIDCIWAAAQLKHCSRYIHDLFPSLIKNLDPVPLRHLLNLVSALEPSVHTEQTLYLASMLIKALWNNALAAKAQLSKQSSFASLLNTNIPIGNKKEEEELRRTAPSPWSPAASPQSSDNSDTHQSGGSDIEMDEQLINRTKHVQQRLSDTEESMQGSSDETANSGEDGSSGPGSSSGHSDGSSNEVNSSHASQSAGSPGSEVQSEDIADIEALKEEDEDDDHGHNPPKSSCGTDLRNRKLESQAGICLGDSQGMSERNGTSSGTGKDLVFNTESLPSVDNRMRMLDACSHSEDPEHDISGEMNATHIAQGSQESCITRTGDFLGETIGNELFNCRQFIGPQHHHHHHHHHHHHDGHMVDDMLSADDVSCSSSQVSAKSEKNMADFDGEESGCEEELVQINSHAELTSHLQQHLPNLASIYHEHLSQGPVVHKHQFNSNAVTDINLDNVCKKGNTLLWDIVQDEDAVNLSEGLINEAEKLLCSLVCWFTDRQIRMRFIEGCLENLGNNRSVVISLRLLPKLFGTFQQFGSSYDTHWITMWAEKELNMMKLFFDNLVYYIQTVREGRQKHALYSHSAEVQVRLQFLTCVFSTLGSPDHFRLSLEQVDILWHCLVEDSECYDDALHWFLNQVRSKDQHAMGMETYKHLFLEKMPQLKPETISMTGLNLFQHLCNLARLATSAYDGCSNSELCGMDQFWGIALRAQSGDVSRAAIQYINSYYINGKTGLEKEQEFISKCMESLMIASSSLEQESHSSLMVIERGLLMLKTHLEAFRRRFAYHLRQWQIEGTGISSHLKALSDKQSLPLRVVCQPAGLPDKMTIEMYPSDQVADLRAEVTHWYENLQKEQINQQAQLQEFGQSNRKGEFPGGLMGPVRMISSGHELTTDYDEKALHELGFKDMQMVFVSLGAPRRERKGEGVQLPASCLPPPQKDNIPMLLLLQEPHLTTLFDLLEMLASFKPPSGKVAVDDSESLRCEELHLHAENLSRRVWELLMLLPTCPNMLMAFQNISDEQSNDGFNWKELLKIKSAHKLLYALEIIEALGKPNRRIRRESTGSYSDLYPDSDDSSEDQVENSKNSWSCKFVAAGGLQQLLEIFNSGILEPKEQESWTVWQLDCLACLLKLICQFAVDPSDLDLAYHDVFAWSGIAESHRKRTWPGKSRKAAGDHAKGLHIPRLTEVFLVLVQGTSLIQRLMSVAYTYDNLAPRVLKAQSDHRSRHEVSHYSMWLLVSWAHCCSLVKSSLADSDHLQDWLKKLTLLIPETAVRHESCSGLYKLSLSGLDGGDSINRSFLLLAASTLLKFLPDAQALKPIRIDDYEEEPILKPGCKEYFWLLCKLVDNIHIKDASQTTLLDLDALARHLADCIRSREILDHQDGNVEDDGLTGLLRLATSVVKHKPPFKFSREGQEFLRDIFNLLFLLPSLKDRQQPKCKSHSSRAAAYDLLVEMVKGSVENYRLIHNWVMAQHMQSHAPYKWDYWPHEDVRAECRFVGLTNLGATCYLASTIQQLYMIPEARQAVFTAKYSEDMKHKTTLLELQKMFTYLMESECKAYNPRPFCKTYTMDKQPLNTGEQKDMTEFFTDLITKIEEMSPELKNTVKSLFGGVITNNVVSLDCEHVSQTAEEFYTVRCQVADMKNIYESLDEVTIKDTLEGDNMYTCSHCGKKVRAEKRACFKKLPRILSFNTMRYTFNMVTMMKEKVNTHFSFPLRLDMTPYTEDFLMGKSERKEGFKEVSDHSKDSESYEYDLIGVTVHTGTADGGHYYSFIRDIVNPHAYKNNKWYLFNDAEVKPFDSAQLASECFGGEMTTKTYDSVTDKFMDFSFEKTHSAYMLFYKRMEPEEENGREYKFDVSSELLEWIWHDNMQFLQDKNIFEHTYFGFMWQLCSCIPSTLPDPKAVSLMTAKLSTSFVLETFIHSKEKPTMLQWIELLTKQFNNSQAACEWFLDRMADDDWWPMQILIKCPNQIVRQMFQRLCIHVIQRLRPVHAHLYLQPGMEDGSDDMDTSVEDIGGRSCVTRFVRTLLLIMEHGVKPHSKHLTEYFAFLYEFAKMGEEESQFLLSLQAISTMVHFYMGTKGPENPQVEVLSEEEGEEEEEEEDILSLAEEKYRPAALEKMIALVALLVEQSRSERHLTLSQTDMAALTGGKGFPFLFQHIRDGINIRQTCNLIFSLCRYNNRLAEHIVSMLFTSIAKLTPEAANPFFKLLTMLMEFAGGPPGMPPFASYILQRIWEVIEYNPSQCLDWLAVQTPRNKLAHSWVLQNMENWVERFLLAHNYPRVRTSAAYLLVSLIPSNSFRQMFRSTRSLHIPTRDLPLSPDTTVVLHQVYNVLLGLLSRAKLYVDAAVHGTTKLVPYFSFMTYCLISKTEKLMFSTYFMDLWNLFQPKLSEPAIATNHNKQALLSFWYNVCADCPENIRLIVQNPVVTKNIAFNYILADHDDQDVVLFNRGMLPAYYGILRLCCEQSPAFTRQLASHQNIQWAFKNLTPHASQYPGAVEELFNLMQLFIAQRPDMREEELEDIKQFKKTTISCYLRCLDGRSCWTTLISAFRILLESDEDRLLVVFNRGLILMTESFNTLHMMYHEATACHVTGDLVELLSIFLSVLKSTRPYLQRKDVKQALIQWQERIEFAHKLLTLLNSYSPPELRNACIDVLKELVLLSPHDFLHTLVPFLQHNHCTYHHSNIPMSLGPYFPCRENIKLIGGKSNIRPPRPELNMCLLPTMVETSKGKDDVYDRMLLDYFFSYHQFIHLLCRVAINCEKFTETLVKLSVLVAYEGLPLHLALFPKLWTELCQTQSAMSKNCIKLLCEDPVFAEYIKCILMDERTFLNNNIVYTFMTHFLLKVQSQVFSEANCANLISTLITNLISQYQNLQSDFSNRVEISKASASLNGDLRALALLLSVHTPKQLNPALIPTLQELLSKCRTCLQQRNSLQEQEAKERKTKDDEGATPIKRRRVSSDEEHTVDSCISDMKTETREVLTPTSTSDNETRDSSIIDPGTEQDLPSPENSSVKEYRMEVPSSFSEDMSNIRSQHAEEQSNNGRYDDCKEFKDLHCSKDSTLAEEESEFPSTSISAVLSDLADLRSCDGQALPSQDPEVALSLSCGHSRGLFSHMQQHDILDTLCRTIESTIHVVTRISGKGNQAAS

N#Cc1cnn(-c2ccccc2)c1NC(=O)CCl
inactive: USP34 0.0145 | USP36 -0.28 | USP38 -0.229 | USP39 -0.0134 | USP4 -0.24
